Data taken from the antibiotic and cytotoxicity screens of Wong et al. (2023).
Among all 39,000 compounds or so, about 3,300 (8.5%) were called active. The full list was thinned out, with actives kept by preference.

These compounds were tested on HepG2 (assay: cytotoxicity call (relative viability < 0.9)). Settings: 10 µM.
In the case of `COc1ccc(S(=O)(=O)Nc2ccc3c(c2)C(=O)N([C@H](C)CO)C[C@H](C)[C@H](CN(C)C(=O)CCC(F)(F)F)OCCCC[C@@H](C)O3)cc1`, the cytotoxicity call is reported as “inactive”. In the case of `Cc1ccc(S(=O)(=O)N(C)C[C@H]2Oc3c(NC(=O)c4cnccn4)cccc3C(=O)N([C@@H](C)CO)C[C@@H]2C)cc1`, the cytotoxicity call is reported as “inactive”. With `C[C@@H]1CCCCO[C@@H](CN(C)Cc2ccccc2)[C@@H](C)CN([C@H](C)CO)C(=O)c2cc(NC(=O)Nc3ccccc3)ccc2O1` the cytotoxicity call was “inactive”. `C[C@@H]1CN([C@@H](C)CO)C(=O)c2cc(N(C)C)ccc2O[C@@H](C)CCCCO[C@@H]1CN(C)C(=O)Nc1ccc(C(F)(F)F)cc1` was tested, and the cytotoxicity call was “active”. In the case of `C[C@H](CO)N1C[C@H](C)[C@H](CN(C)S(=O)(=O)c2ccc(Cl)cc2)Oc2ccc(NC(=O)Cn3cnnn3)cc2CC1=O`, the cytotoxicity call is reported as “inactive”. With `COc1ccc(NC(=O)Nc2ccc3c(c2)C(=O)N([C@H](C)CO)C[C@@H](C)[C@H](CN(C)Cc2ccccc2)OCCCC[C@@H](C)O3)cc1` the cytotoxicity call was “active”. With `C[C@H](CO)N1C[C@H](C)[C@H](CN(C)S(=O)(=O)c2ccc(Cl)cc2)OCCCC[C@H](C)Oc2ccc(NC(=O)CCC(F)(F)F)cc2C1=O` the cytotoxicity call was “inactive”. For `COC(=O)C[C@@H]1C[C@@H](C)[C@@H]2C(=O)c3c(O)c4c(c(O)c3C(=O)[C@@H]2[C@@H]1O)[C@H]1C[C@@H](O)[C@@]4(O)[C@@H](C)O1`, the cytotoxicity call was “active”. With `C[C@@H]1CCCCO[C@@H](CN(C)Cc2ccc(Cl)c(Cl)c2)[C@H](C)CN([C@H](C)CO)C(=O)c2cc(NS(=O)(=O)c3ccc(F)cc3)ccc2O1` the cytotoxicity call was “active”. In the case of `Cc1ccc(S(=O)(=O)N(C)C[C@@H]2OCCCC[C@@H](C)Oc3ccc(NC(=O)Cc4ccccc4)cc3C(=O)N([C@@H](C)CO)C[C@@H]2C)cc1`, the cytotoxicity call is reported as “inactive”. `C[C@@H]1CN([C@@H](C)CO)C(=O)c2cc(NS(=O)(=O)c3ccc(F)cc3)ccc2O[C@@H]1CN(C)Cc1ccc(-c2ccccc2)cc1` was tested, and the cytotoxicity call was “active”. For `C[C@@H](N)CCc1ccc(Br)cc1`, the cytotoxicity call was “inactive”. With `C[C@@H]1CN([C@H](C)CO)C(=O)c2cc(NC(=O)Nc3ccc(C(F)(F)F)cc3)ccc2O[C@H]1CN(C)Cc1ccc2c(c1)OCO2` the cytotoxicity call was “inactive”. For `Cc1cc(C(=O)Nc2cccc3c2O[C@H](CN(C)S(=O)(=O)c2c(C)noc2C)[C@H](C)CN([C@@H](C)CO)C3=O)n(C)n1`, the cytotoxicity call was “inactive”. For `NC[C@@H](O)c1ccc2ccccc2c1`, the cytotoxicity call was “inactive”. For `C[C@H](CO)N1C[C@H](C)[C@@H](CN(C)C(=O)Nc2ccc3c(c2)OCO3)Oc2ccc(NC(=O)Cn3cnnn3)cc2C1=O`, the cytotoxicity call was “inactive”. For `Cc1noc(C)c1NC(=O)Nc1ccc2c(c1)CC(=O)N([C@@H](C)CO)C[C@H](C)[C@@H](CN(C)S(C)(=O)=O)O2`, the cytotoxicity call was “inactive”. With `Nc1nc(=O)c2[nH]c(=O)c(=O)[nH]c2[nH]1` the cytotoxicity call was “inactive”. For `C[C@H]1CN([C@@H](C)CO)C(=O)Cc2cc(NC(=O)Nc3ccccc3)ccc2O[C@@H]1CN(C)Cc1ccc(C(F)(F)F)cc1`, the cytotoxicity call was “active”. `O=C(C[C@H]1C=C[C@@H](NC(=O)CN2CCOCC2)[C@H](CO)O1)NCCc1ccccc1` was tested, and the cytotoxicity call was “inactive”. In the case of `COc1ccc([C@@H](NC(=O)C2CCN(Cc3ccc(Oc4ccccc4)cc3)CC2)c2ccccc2C)cn1`, the cytotoxicity call is reported as “inactive”. In the case of `CCCCNc1ccc(C(=O)OCCOCCOCCOCCOCCOCCOCCOCCOCCOC)cc1`, the cytotoxicity call is reported as “inactive”. For `C[C@@H]1CCCCO[C@@H](CN(C)C(=O)NC2CCCCC2)[C@@H](C)CN([C@@H](C)CO)C(=O)c2cc(NS(=O)(=O)c3ccc(F)cc3)ccc2O1`, the cytotoxicity call was “inactive”. In the case of `C[C@H](CO)N1C[C@H](C)[C@H](CN(C)Cc2ccccc2)Oc2ccc(NC(=O)Nc3ccc(C(F)(F)F)cc3)cc2CC1=O`, the cytotoxicity call is reported as “active”. For `C[C@H](CO)N1C[C@H](C)[C@H](CN(C)Cc2ccc(-c3ccccc3)cc2)Oc2ccc(NC(=O)Cc3cn(C)c4ccccc34)cc2C1=O`, the cytotoxicity call was “active”. In the case of `C[C@H](CO)N1C[C@H](C)[C@@H](CN(C)S(=O)(=O)c2cccc(F)c2)Oc2ncc(Br)cc2C1=O`, the cytotoxicity call is reported as “inactive”. For `C[C@@H]1CN([C@@H](C)CO)C(=O)c2cc(NS(=O)(=O)c3ccc(Cl)cc3)ccc2O[C@@H](C)CCCCO[C@H]1CN(C)C(=O)Cc1ccccc1`, the cytotoxicity call was “inactive”. `C[C@H](CO)N1C[C@H](C)[C@H](CN(C)Cc2ccc(Oc3ccccc3)cc2)Oc2ccc(NC(=O)Nc3cccc4ccccc34)cc2C1=O` was tested, and the cytotoxicity call was “active”. In the case of `C[C@@H]1CN([C@@H](C)CO)S(=O)(=O)c2ccc(C#CC3(O)CCCC3)cc2O[C@@H]1CN(C)C(=O)c1cccnc1`, the cytotoxicity call is reported as “inactive”. `CC(C)NC(=O)Nc1ccc2c(c1)C(=O)N([C@@H](C)CO)C[C@H](C)[C@H](CN(C)C(=O)NC1CCCCC1)O2` was tested, and the cytotoxicity call was “inactive”. With `C[C@@H]1CN([C@H](C)CO)C(=O)c2cc(NC(=O)CCC(F)(F)F)ccc2O[C@H]1CN(C)S(=O)(=O)c1cn(C)cn1` the cytotoxicity call was “inactive”. In the case of `CCC(=O)OC1(C(=O)CCl)C(C)CC2C3CCC4=CC(=O)C=CC4(C)C3(F)C(O)CC21C` (configuration not stated), the cytotoxicity call is reported as “inactive”. For `O=C(C[C@H]1C[C@H]2c3cc(NC(=O)Nc4ccc(C(F)(F)F)cc4)ccc3O[C@H]2[C@@H](CO)O1)NCc1cc(F)ccc1F`, the cytotoxicity call was “inactive”. `C[C@@H]1CN([C@H](C)CO)C(=O)c2cc(NC(=O)Nc3ccccc3)ccc2O[C@@H](C)CCCCO[C@@H]1CN(C)C(=O)NC1CCCCC1` was tested, and the cytotoxicity call was “inactive”. In the case of `CO[C@@H]1[C@@H](O[C@@H]2O[C@H](C)[C@@H](O[C@H]3C[C@@](C)(O)[C@@H](O)[C@H](C)O3)[C@H](N(C)C)[C@H]2O)[C@@H](CC=O)C[C@@H](C)[C@@H](O[C@H]2CC[C@H](N(C)C)[C@@H](C)O2)/C=C/C=C/C[C@@H](C)OC(=O)C[C@H]1O`, the cytotoxicity call is reported as “inactive”. With `C[C@H]1CN([C@@H](C)CO)C(=O)Cc2cc(NC(=O)C3CCCCC3)ccc2O[C@@H]1CN(C)C(=O)Nc1cccc2ccccc12` the cytotoxicity call was “inactive”. `C[C@@H]1CN([C@H](C)CO)C(=O)c2cccc(NC(=O)c3nc4ccccc4s3)c2O[C@H]1CN(C)Cc1ccc(C(F)(F)F)cc1` was tested, and the cytotoxicity call was “inactive”. With `C[C@@H]1CN([C@H](C)CO)C(=O)c2cccc(NC(=O)c3ccncc3)c2O[C@H]1CN(C)Cc1ccc(C(=O)O)cc1` the cytotoxicity call was “inactive”. In the case of `COc1ccc(S(=O)(=O)N(C)C[C@H]2OCCCC[C@H](C)Oc3ccc(NC(=O)c4ccccc4)cc3C(=O)N([C@H](C)CO)C[C@H]2C)cc1`, the cytotoxicity call is reported as “inactive”. `C[C@H](CO)N1C[C@H](C)[C@H](CN(C)Cc2ccccc2)Oc2c(NC(=O)Nc3ccc(C(F)(F)F)cc3)cccc2C1=O` was tested, and the cytotoxicity call was “inactive”. In the case of `CO[C@@H]1CN(C)C(=O)c2cc(NC(=O)c3ccc(F)cc3)ccc2OC[C@H](C)N(C(=O)CN(C)C)C[C@@H]1C`, the cytotoxicity call is reported as “inactive”. For `C[C@H]1CN([C@@H](C)CO)C(=O)c2cc(NC(=O)Nc3ccccc3)ccc2O[C@@H]1CN(C)Cc1ccc(C(F)(F)F)cc1`, the cytotoxicity call was “active”. In the case of `COCC#Cc1ccc2c(c1)O[C@H](CN(C)S(=O)(=O)c1ccc(OC)cc1)[C@@H](C)CN([C@H](C)CO)S2(=O)=O`, the cytotoxicity call is reported as “inactive”. `CO[C@H]1CN(C)C(=O)c2cc(NS(C)(=O)=O)ccc2OC[C@H](C)N(C(=O)C2CCOCC2)C[C@@H]1C` was tested, and the cytotoxicity call was “inactive”. With `COc1ccc(S(=O)(=O)Nc2ccc3c(c2)C(=O)N([C@@H](C)CO)C[C@H](C)[C@H](CN(C)Cc2ccc(C(=O)O)cc2)OCCCC[C@@H](C)O3)cc1` the cytotoxicity call was “inactive”. In the case of `C[C@@H]1CN([C@@H](C)CO)C(=O)Cc2cc(NC(=O)C3CC3)ccc2O[C@H]1CN(C)C(=O)Nc1ccccc1`, the cytotoxicity call is reported as “inactive”. In the case of `C[C@H](CO)N1C[C@H](C)[C@H](CN(C)Cc2ccc(C(=O)Nc3ccccc3N)cc2)Oc2ccc(NC(=O)NC3CCCCC3)cc2CC1=O`, the cytotoxicity call is reported as “inactive”. `CCS(=O)(=O)N1C[C@]2(CCN(CC2)S(=O)(=O)c2cn(cn2)C)c2c([nH]c3cc(ccc23)OC)[C@@H]1CO` was tested, and the cytotoxicity call was “inactive”. In the case of `C[C@H]1CN([C@@H](C)CO)C(=O)c2cc(NC(=O)Nc3ccc(C(F)(F)F)cc3)ccc2O[C@@H]1CN(C)Cc1ccncc1`, the cytotoxicity call is reported as “active”. `C[C@@H]1CN([C@@H](C)CO)C(=O)c2cc(NS(=O)(=O)c3cn(C)cn3)ccc2O[C@@H](C)CCCCO[C@H]1CN(C)S(=O)(=O)c1cccs1` was tested, and the cytotoxicity call was “inactive”. With `Cc1noc(C)c1S(=O)(=O)Nc1ccc2c(c1)C(=O)N([C@H](C)CO)C[C@H](C)[C@@H](CN(C)S(=O)(=O)c1c(C)noc1C)O2` the cytotoxicity call was “inactive”. With `C[C@@H]1CCCCO[C@H](CN(C)S(=O)(=O)c2cccs2)[C@@H](C)CN([C@H](C)CO)C(=O)c2cc(NC(=O)Cc3ccccc3)ccc2O1` the cytotoxicity call was “inactive”. For `O=C(CN1CCOCC1)N[C@@H]1CC[C@@H](CCNC(=O)Nc2cc(F)ccc2F)O[C@@H]1CO`, the cytotoxicity call was “inactive”. `CC(C)NC(=O)N(C)C[C@H]1Oc2ccc(NC(=O)CCN3CCOCC3)cc2C(=O)N([C@H](C)CO)C[C@@H]1C` was tested, and the cytotoxicity call was “inactive”. `CC(C)NC(=O)Nc1ccc2c(c1)C(=O)N([C@H](C)CO)C[C@H](C)[C@@H](CN(C)Cc1ccc(Oc3ccccc3)cc1)O2` was tested, and the cytotoxicity call was “inactive”. `COc1ccc(S(=O)(=O)N(C)C[C@@H]2Oc3cc(-c4ccccc4OC)ccc3S(=O)(=O)N([C@H](C)CO)C[C@@H]2C)cc1` was tested, and the cytotoxicity call was “active”. `Cc1cc(C)c2ccc(Cl)nc2n1` was tested, and the cytotoxicity call was “inactive”. With `C[C@@H]1CN([C@@H](C)CO)C(=O)c2cc(NC(=O)CCC(F)(F)F)ccc2O[C@@H](C)CCCCO[C@H]1CN(C)Cc1ccc(C(F)(F)F)cc1` the cytotoxicity call was “inactive”. `CC(=O)N(C[C@@H](O)CO)c1c(I)c(C(=O)NC[C@@H](O)CO)c(I)c(C(=O)NC[C@@H](O)CO)c1I` was tested, and the cytotoxicity call was “inactive”. In the case of `C[C@H]1CN([C@@H](C)CO)C(=O)c2cc(NC(=O)Nc3ccc(F)cc3)ccc2O[C@@H]1CN(C)Cc1ccc(Oc2ccccc2)cc1`, the cytotoxicity call is reported as “active”. With `CNC[C@@H]1OCCCC[C@H](C)Oc2ccc(NC(=O)Nc3ccc(C(F)(F)F)cc3)cc2C(=O)N([C@@H](C)CO)C[C@H]1C` the cytotoxicity call was “inactive”. In the case of `C[C@@H]1CN([C@H](C)CO)C(=O)c2cc(NC(=O)Nc3ccc4c(c3)OCO4)ccc2O[C@@H](C)CCCCO[C@@H]1CN(C)Cc1ccc(Cl)c(Cl)c1`, the cytotoxicity call is reported as “active”.
